Results from PubChem BioAssay (NCI).
This is part of a sample that, as a whole, favours compounds with a hit. Of some 83,000 tested, about 20% had one in any assay.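 Assay: single dose, 48 h. Readout: percent growth (0 = no net growth; negative = cell death). Active: <10.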 A number with no mark means an inactive call. Activity calls are given as the source filed them.

tested on: NCI-H522 lung; assay: NCI-60 one-dose screen, 48 h (100 = growth as untreated, 0 = no growth, -100 = all killed); settings: 10 µM
Description: Growth inhibition of the NCI-H522 human Non-Small Cell Lung tumor cell line is measured as a screen for anti-cancer activity. Cells are grown in 96 well plates and exposed to the test compound for 48 hours. Compounds are tested at a single concentration, which is 10^-5 M for most compounds. The reported endpoint is percent growth (GI% or GIPRCNT), where numbers from 0 - 100% represent growth inhibition, and numbers from -100% - 0 represent cell death. For example, a value of 40 represents 60% growth inhibition. A value of 0 means no net growth occurred over the course of the experiment. A value of -40 indicates 40% of cells at the beginning of the experiment died by the end of the experiment. A value of -100 means all cells are dead at the end of the experiment.
NCI-60 Human Tumor Cell Lines Screen was performed using the standard one-dose NCI protocol, which is described in more detail at https://dtp.cancer.gov/discovery_development/nci-60/default.htm.
Compounds with GIPRCNT values below 10 were considered active. Activity score was based on GIPRCNT using the following formula: […]
Score is 0 for GIPRCNT values of 100 or above, 50 for GIPRCNT values of 0, and 100 for GIPRCNT values of -100.

Row | SMILES | growth
1 | CC1=N/C(=C\c2ccc(N(C)C)cc2)C(=O)N1CCc1ccc(S(N)(=O)=O)cc1 | 87.2%
2 | O=C(N=Nc1c(O)[nH]c2ccc(Br)cc12)c1ccc2nc(-c3ccccc3)[nH]c2c1 | -79% (active)
3 | CC(C)C1=C[C@@]23CC[C@@H]4[C@](C)(CCC[C@]4(C)C(=O)NCc4ccccc4)[C@H]2C[C@@H]1[C@H]1C(=O)CCC(=O)[C@H]13 | -12.5% (active)
4 | CC1(C)CC[C@]2(C(=O)N3CCOCC3)CC[C@]3(C)C(=CC[C@@H]4[C@@]5(C)CC[C@H](NCO)C(C)(C)[C@@H]5CC[C@]43C)[C@H]2C1 | -79.8% (active)
5 | C=C1CC[C@H](C(=C)C)[C@H]2C=C(C)C(=O)C3=C(C(=O)[C@@](C)(O)C3)[C@H]12 | -88.6% (active)
6 | Cc1ccc(CNC(=O)Cc2ccc3c(c2)CN(C2CCC(=O)NC2=O)C3=O)cc1 (stereo not given) | 9.7% (active)
7 | O=S(=O)(c1ccc(Cl)cc1)c1nc(-c2ccccc2)oc1S(=O)(=O)c1ccc(Cl)cc1 | 88.1%
8 | O=C(Nc1ccc(I)cc1F)c1cc(-c2ccc(F)cc2F)ccc1O | -9.59% (active)
9 | O=C(c1ccc(Cl)cc1)C1[C@H](c2ccccc2Br)[C@@H](c2ccccc2)NC12C(=O)Nc1ccccc12 (stereo not given in full) | -3.71% (active)
10 | O=C(NCCCCC(c1ccc(F)cc1)c1ccc(F)cc1)NCCCc1cccnc1 | 16.8%
11 | O=C1Nc2ccc(F)cc2/C1=C/c1cccc(OCc2ccccn2)c1 | -14.1% (active)
12 | COc1ccc(C(=O)NC(=S)N2CCN(c3ncnc4c3cnn4-c3ccccc3)CC2)cc1 | 41.2%
13 | C#Cc1ccc(S(=O)(=O)Nc2cccc(-c3csc(NC(C)=O)n3)c2)cc1 | 56.4%
14 | COc1ccc2c(c1)N=C(C(=O)O)/C2=C/c1sc(Nc2ccc(O)cc2)nc1O | 33.7%
15 | COc1ccc(/C=C/C(=O)c2ccc(S(=O)(=O)NCCNc3nc(Nc4ccc(F)cc4)nc(N(C)C)n3)cc2)cc1 | 57.3%
16 | C/C(=N\NC(N)=S)c1ccc(Nc2nc(SC(C)C)nc(-c3ccccc3)c2C#N)cc1 | 78%
17 | O=C(Cn1nc(-c2ccccc2)ccc1=O)NN1C(=O)c2ccccc2C1=O | 77.5%
18 | CNC(=O)c1cccc(N2CCc3c2ccc(NC(=O)Nc2ccc(N4CCN(C)CC4)c(C(F)(F)F)c2)c3F)c1 | -91.7% (active)
19 | NS(=O)(=O)c1ccc(N=Nc2c(O)n(CC(=O)Nc3ccccc3Br)c3ccccc23)cc1 | 32.6%
20 | COc1ccc2nc(Cl)c(-c3cc(-c4ccccc4)nc(=S)[nH]3)cc2c1 | 37%

Row | SMILES | growth
21 | OCCCNc1oc(-c2ccccc2)nc1[P+](c1ccccc1)(c1ccccc1)c1ccccc1 | 2.08% (active)
22 | CCOP(=O)(OCC)O[C@H]1CCC(=O)[C@@H]2[C@H]1[C@H]1C[C@@H]3[C@@]4(C)CCCC(C)(C(=O)OC)[C@@H]4CC[C@@]23C=C1C(C)C (stereo not given in full) | 31.6%
23 | CONC[C@]1(C)C=C2C(=O)[C@](C)(O)C3(CC3)C(C)=C2[C@H]1O | -71.1% (active)
24 | CCOC(=O)c1sc(N/N=C(\C)c2ccc3c(c2)Nc2ccccc2S3)nc1C | 30.9%
25 | CC[C@@]1(O)C(=O)OCc2c1cc1n(c2=O)Cc2c-1nc1cc(F)c(C)c3c1c2[C@@H](N)CC3 | -53.9% (active)
26 | Cn1cc(-c2cc(N)n3nc(-c4c[nH]c5ccc(Br)cc45)cc3n2)c2cccnc21 | -82.8% (active)
27 | Cc1ccc(/C=C/C(=O)c2ccc(S(=O)(=O)NCCNc3nc(Nc4ccc(F)cc4)nc(N(C)C)n3)cc2)cc1 | 71.3%
28 | CCN1CCN(Cc2ccc(C(=O)Nc3cccc(-c4cn(-c5ccc6oc(=O)ccc6c5)nn4)c3)cc2C(F)(F)F)CC1 | -100% (active)
29 | COc1cc2c3c(n(CCCNC(C)C)c(=O)c2cc1OC)-c1nc2c(cc1C3=O)OCO2 | 50.9%
30 | COc1ccc(C(=O)Nc2sc3c(c2C#N)CCC(=O)C3)cc1C(F)(F)F | -64.4% (active)
31 | Cc1ccc(-c2ccc(SCC(=O)Nc3ccc(S(N)(=O)=O)cc3Br)nn2)cc1 | 47.2%
32 | O=C(CNc1nc(-c2ccccc2)cs1)Nc1cccc([N+](=O)[O-])c1 | -83.2% (active)
33 | Cc1ccc(-c2cc(C(=O)N=Nc3c(O)[nH]c4ccccc34)c3ccccc3n2)cc1 | 56.6%
34 | CC(=O)Nc1ccc(-c2cn(-c3cccc(C(=O)Nc4ccc(Cl)c(C(F)(F)F)c4)c3)nn2)cn1 | -63.2% (active)
35 | COC(=O)c1c(C(=O)OC)c2n(c1C)[C@@H]([C@@H](C)[C@H]1CC[C@H]3[C@@H]4CCC5=CC(=O)CC[C@]5(C)[C@H]4CC[C@]13C)SC2 | 23.1%
36 | O=C(Cn1cc(CSc2nnc3oc4ccccc4n23)nn1)Nc1cccc(Cl)c1 | 47.6%
37 | COc1cc(-c2nc3cc(Cl)c(Cl)cc3[nH]2)ccc1OCc1nnc(-c2ccc(Br)cc2)o1 | 8.01% (active)
38 | O=C(NO)c1ccc(Cn2ccc3c(Nc4ccccc4)ncnc32)cc1 | -40.4% (active)
39 | Cc1cccc2cc(-c3cc(-c4ccccc4)nc(=S)[nH]3)c(Cl)nc12 | 64.2%
40 | N#Cc1ccc(-c2nn(-c3ccc(C(=O)O)cc3)cc2CNc2cccc(Br)c2)cc1 | 73.4%
